Measurements reported in PubChem BioAssay (EPA / NIEHS).
Results filed as inconclusive are left out. Activity calls are given as the source filed them. How the source made its calls, unless noted: active means hit-call score of the fitted dose curve at least 0.9, where 1 is the maximum; inactive means score below 0.9.

How the values were obtained:
[1] = CCTE_Shafer_MEA_acute_spike_number: CCTE's Neural Acute Assay for Total Number of Spikes, Shafer Lab (AID 2284008);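 on AC50: curve fitted for decrease in spike count so AC50 reflects inhibitors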
Method in brief: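 Primary rat cortical neurons on 16-electrode MEA wells; on DIV 13 or 15, 40-min baseline then 40-min recording with compound (0.03-40 uM) at 37 C. Spikes detected at 8x rms noise; percent change versus baseline, DMSO as negative control.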

[2] = CCTE_Shafer_MEA_acute_firing_rate_mean: CCTE's Neural Acute Assay for Mean Firing Rate, Shafer Lab (AID 2284009);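 further: analyzed for loss of signal so actives lower firing rate relative to DMSO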
Method in brief: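 Rat primary cortical neurons on 48-well MEA plates, dosed at 0.03-40 uM on DIV 13 or 15; 40 min spontaneous activity recorded at 37 C before and after compound. Spike rate per electrode averaged per well, expressed as percent change from baseline.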

[3] = CCTE_Harrill_HTTr_Viability_MCF7: CCTE's 6-hour Cell Viability Assessment for the High-Throughput Transcriptomics (HTTr) Platform, in MCF-7 cells cultured in DMEM + 10% fetal bovine serum, Harrill Lab (AID 2284010)
Method in brief: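 Viability measured through PI dye exclusion by high-content imaging at 6 h post-dosing.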

[4] = CCTE_Harrill_HTTr_Apoptosis_MCF7: CCTE's 6-hour Apoptosis Assessment for the High-Throughput Transcriptomics (HTTr) Platform, in MCF-7 cells cultured in DMEM + 10% fetal bovine serum, Harrill Lab (AID 2284011)
Method in brief: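 MCF-7 cells in DMEM + 10% fetal bovine serum were exposed to chemicals for 6 hours over an eight-point dilution series. Caspase-3/7 activation was imaged by high content imaging with CellEvent Caspase 3/7 Green; bidirectional fitting used DMSO as baseline.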

[5] = CCTE_Harrill_HTTr_CellCount_MCF7: CCTE's Cell Proliferation Assessment for the High-Throughput Transcriptomics (HTTr) Platform, Harrill Lab (AID 2284012; active means hit-call score of the fitted dose curve at least 0.9, where 1 is the maximum;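 further: count of Hoechst-stained nuclei per well by high-content imaging in MCF-7 cells; cells exposed to compound for six hours; intended direction is loss of nuclei count meaning fewer cells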)
Method in brief: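 Nuclei counting (Hoechst, high content imaging) in MCF-7 after a 6 h treatment at eight concentrations. Activity fitted bidirectionally, DMSO as negative control.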

[6] = CCTE_Shafer_MEA_acute_burst_number: CCTE's Neural Acute Assay for Single-Electrode Bursts, Shafer Lab (AID 2284013)
Method in brief: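 Primary rat cortical neurons on 16-electrode MEA wells, treated on DIV 13 or 15 with compound at 0.03-40 uM. Single-electrode burst count from 40-min recordings at 37 C before and after exposure; percent change from baseline per well, DMSO negative control.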

[7] = CCTE_Shafer_MEA_acute_burst_duration_mean: CCTE's Neural Acute Assay for Mean Burst Duration, Shafer Lab (AID 2284014);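 further: hits are decreases in mean burst duration relative to DMSO controls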
Method in brief: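 Rat primary cortical neurons on 48-well MEA, treated at DIV 13 or 15 with 0.03-40 uM in at least 3 wells. Value is percent change in mean burst duration, comparing 40 min recordings at 37 C before and during exposure.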

[8] = CCTE_Shafer_MEA_acute_interburst_interval_mean: CCTE's Neural Acute Assay for Mean Interburst Interval, Shafer Lab (AID 2284016);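 further: percent change of mean interburst interval versus each well's own pre-dose baseline; curves fitted for decrease in interburst interval relative to DMSO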
Method in brief: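 MEA recording of spontaneous network bursting in primary rat cortical cultures; mean interburst interval was compared before and after a 40-min compound exposure (0.03-40 uM) and expressed as percent change, relative to DMSO.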

[9] = CCTE_Shafer_MEA_acute_burst_percentage_mean: CCTE's Neural Acute Assay for Percentage of Spikes in a Burst, Shafer Lab (AID 2284017);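 on AC50: curve fitted for loss of signal so potency reflects decreased burst percentage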
Method in brief: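 Compounds were tested at 0.03-40 uM on primary rat cortical neuron networks grown over microelectrodes, with at least three wells per compound. Spontaneous firing was recorded for 40 min before and 40 min after dosing, and the change in burst percentage was computed per well.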

[10] = CCTE_Shafer_MEA_acute_burst_percentage_std: CCTE's Neural Acute Assay for Standard Deviation of Burst Percentage, Shafer Lab (AID 2284018);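 further: fitted in the negative direction so actives lower burst percentage SD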
Method in brief: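 Rat primary cortical neurons on 48-well MEAs, DIV 13 or 15, 37 C. 40-min baseline then 40-min recording with compound (0.03-40 uM); well-level SD of per-electrode burst spike percentage, expressed as percent change from baseline.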

[11] = CCTE_Shafer_MEA_acute_per_network_burst_spike_number_mean: CCTE's Neural Acute Assay for Average Number of Spikes in a Network Burst, Shafer Lab (AID 2284019);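 on AC50: curve fitted for loss of signal so actives reduce spikes per network burst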
Method in brief: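 Rat primary cortical neurons on 48-well MEA at DIV 13 or 15, 37 C; compounds 0.03-40 uM, at least three wells each. 40-min baseline then 40-min exposure recording; percent change in mean spikes per network burst.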

[12] = CCTE_Shafer_MEA_acute_per_network_burst_spike_number_std: CCTE's Neural Acute Assay for Standard Deviation of Number of Spikes in a Network Burst, Shafer Lab (AID 2284020);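 further: fitted for decrease in spike-number SD versus DMSO so actives lower it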
Method in brief: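 Rat primary cortical neurons on 48-well MEA (16 electrodes/well), treated DIV 13 or 15 at 0.03-40 uM, ≥3 wells per compound. 40 min recordings at 37 C before and after dosing; value is percent change in network-burst spike-number SD, negative direction vs DMSO.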

[13] = CCTE_Shafer_MEA_acute_per_network_burst_electrodes_number_mean: CCTE's Neural Acute Assay for Mean Number of Electrodes in a Network Burst, Shafer Lab (AID 2284021);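 further: curves fitted for decreases only so hits reduce electrodes per burst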
Method in brief: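 Rat primary cortical neurons on 16-electrode MEA wells were recorded 40 min at baseline on DIV 13 or 15, then 40 min after compound (0.03-40 uM), at 37 C. Value is percent change per well, fitted in loss direction versus DMSO.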

[14] = CCTE_Shafer_MEA_acute_network_burst_percentage: CCTE's Neural Acute Assay for Percentage of Network Bursts, Shafer Lab (AID 2284022);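 further: curves fitted for loss so actives lower network burst percentage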
Method in brief: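 Primary rat cortical neurons on 16-electrode MEA wells, treated on DIV 13 or 15 with compound (0.03-40 uM); 40-min baseline and 40-min post-exposure recordings at 37 C. Value is percent change in spikes within network bursts versus baseline, DMSO negative control.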

[15] = CCTE_Shafer_MEA_acute_cross_correlation_HWHM: CCTE's Neural Acute Assay for Cross Correlation at Half Width at Half Maximum, Shafer Lab (AID 2284026);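 further: percent change per well from pre-dose baseline in spike cross-correlogram half width; hits are a decrease in cross-correlogram half width relative to DMSO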
Method in brief: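 Primary rat cortical neurons on 16-electrode MEA wells; 40-min baseline on DIV 13 or 15, then 40-min recording with compound (0.03-40 uM) at 37 C. HWHM of spike cross-correlogram expressed as percent change from baseline per well, DMSO reference.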

[16] = CCTE_Shafer_MEA_acute_synchrony_index: CCTE's Neural Acute Assay for Synchrony, Shafer Lab (AID 2284027);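 further: network synchrony index of spontaneous spiking in primary rat cortical neurons on MEAs; fitted for loss of signal so actives lower synchrony relative to DMSO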
Method in brief: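 Spontaneous firing of mature rat cortical networks is captured extracellularly on microelectrode arrays at 37 C, with wells needing ≥10 active electrodes. Each compound (0.03-40 uM) is judged by the change in synchrony index from baseline over 40 min.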

Measured: AC50

CC1(C)C(C(=O)OC(C#N)c2cccc(Oc3ccccc3)c2)C1(C)C (centres undefined)
active: [8] 0.309 µM | [9] 1.28 µM | [11] 0.0749 µM | [13] 0.12 µM | [14] 1.54 µM | [15] 28.6 µM | [16] 1.03 µM
inactive: all other assays above

CCOc1nc(F)cc2nc(S(=O)(=O)Nc3c(Cl)cccc3Cl)nn12
not listed: [5]
inactive: all other assays above

CC(C)C1(C)N=C(c2ncccc2C(=O)O)NC1=O (centres undefined)
not listed: [5]
inactive: all other assays above

Cc1ccc(N=CN(C)C=Nc2ccc(C)cc2C)c(C)c1
active: [1] 0.126 µM | [2] 0.125 µM | [7] 4.21 µM | [8] 0.16 µM | [11] 0.427 µM | [12] 4.1 µM | [14] 20 µM
inactive: all other assays above

CCOP(=O)(OCC)Oc1nc(Cl)c(Cl)cc1Cl
inactive: [3] | [4] | [5] | [6] | [8] | [12] | [14]
active: [1] 3.95 µM | [2] 3.95 µM | [7] 0.00298 µM | [9] 34.9 µM | [10] 32.5 µM | [11] 0.00674 µM | [13] 0.0114 µM | [15] 34.8 µM | [16] 0.0262 µM

CC(C)Nc1nc(Cl)nc(NC(C)C)n1
inactive: [3] | [4]

CCOC(=O)C(C)OC(=O)c1cc(Oc2ccc(C(F)(F)F)cc2Cl)ccc1[N+](=O)[O-] (centres undefined)
active: [1] 5.49 µM | [2] 5.46 µM
not listed: [5]
inactive: all other assays above

Cc1nc(N(C)C)nc(OC(=O)N(C)C)c1C
active: [16] 20 µM
not listed: [5]
inactive: all other assays above

OC(c1ccc(Cl)cc1)(c1ccc(Cl)cc1)C(Cl)(Cl)Cl
active: [1] 1.83 µM | [2] 2.15 µM | [3] 38.6 µM | [6] 2.08 µM | [9] 4.81 µM | [12] 20 µM | [13] 20 µM | [14] 20 µM | [15] 5.32 µM | [16] 8.65 µM
inactive: [4] | [5] | [7] | [8] | [10] | [11]

N#Cc1c(Cl)cccc1Cl
inactive: [3] | [4]

COC(=O)N(C(=O)N1CO[C@@]2(C(=O)OC)Cc3cc(Cl)ccc3C2=N1)c1ccc(OC(F)(F)F)cc1
active: [1] 8.32 µM | [2] 8.24 µM | [8] 15 µM | [9] 28.9 µM | [15] 24.3 µM | [16] 26.6 µM
inactive: all other assays above
